# Data as given in ChEMBL document CHEMBL3988442, “University of Dundee, Small-Polar-MMV Screening Library” (2021).
# Target: Shiga toxin 2 (Escherichia coli O157:H7) (UniProt P09385+P09386)
# Assay: E. coli 0.157:H7 Shiga Toxin SOP - stx2 screening assay
# Format: functional
# Set-up: scale not given: direction of the effect not stated beside the values
# Details: 30 µM
row,Compound,Percent Effect [%]
1,CS(=O)(=O)N1CCC(Oc2ccc(C(=O)N3CCSCC3)cc2Cl)CC1,11.9
2,Cc1nc(C)n(CC2CCCCN2CC(=O)NC2CCOCC2)n1 (stereo not given),-17.4
3,CCOc1ccc(Cl)cc1CNCCCn1ccnc1,-32.5
4,Cc1nc(-c2ccco2)ccc1C(=O)N1CCCC1Cn1cccn1 (stereo not given),15.5
5,Cn1ccc(C(=O)N2CCC[C@]3(C[C@@H](OCc4ccccn4)CO3)C2)n1,-3.97
6,O=C(CN1CCCCC1Cn1cncn1)NCCC1=CCCCC1 (stereo not given),11.4
7,CN(C)S(=O)(=O)N1CC[C@]2(C[C@H](Oc3cccnc3)CO2)C1,-27.2
8,CCc1nnsc1C(=O)N1CCOC(c2nc(C)n[nH]2)C1 (stereo not given),-18.3
9,CN(C)C(=O)N1C[C@@H]2COC[C@]2(CNS(C)(=O)=O)C1,-0.0161
10,COc1c(CNC2CCc3cc(F)ccc32)c(C)nn1C (stereo not given),7.74
11,Cc1ccc(NC2CCN(C(=O)c3cc[nH]n3)CC2)nn1,18.1
12,CCc1nc(CCNC(=O)NC2CC2)sc1C,-0.181
13,CC(C)c1nc(C2CCCN(C(=O)CCCn3cncn3)C2)no1 (stereo not given),9.71
14,Cc1cc(NC(=O)N2CCN(c3nc(C)c(C)s3)CC2)no1,-22.7
15,CC(C)Cc1noc(CN2CCOC(Cn3cncn3)C2)n1 (stereo not given),16.9
16,CCc1ccc(NC(=O)N2C[C@H]3C[C@H](C(=O)NC)[C@@H](C2)O3)cc1,-5.17
17,Cc1nn(C)c(C)c1C1CCCN1Cc1nc(C2CC2)no1 (stereo not given),-15.8
18,CCc1cnc2c(c1Nc1ccncc1)c(=O)n(C)c(=O)n2C,-8.05
19,CC(C)c1noc(C(C)N2CCN(Cc3ccco3)CC2)n1 (stereo not given),13.9
20,CC(C)c1n[nH]c(C2CN(Cc3nnc(C4CC4)o3)CCO2)n1 (stereo not given),0.109

row,Compound,Percent Effect [%]
1,Cn1cc(-c2ncnc3c2CCN(C(=O)N2CCOCC2)CC3)cn1,-1.95
2,CN(C)C(C(=O)N1CCCC1)c1ccccc1F (stereo not given),-23.9
3,COC(=O)c1ccc(N2CCN(C(=O)c3cc(C)on3)C(C)C2)cc1 (stereo not given),23.5
4,O=C(C1CC=CC1)N1CCC2(CC1)CN(Cc1ccccn1)CCO2,3.35
5,OCCN1CCN(Cc2coc(-c3ccc(Cl)cc3)n2)CC1,3.75
6,Cc1nn(C)c(C)c1C1CCCN1Cc1cccc(C(=O)N(C)C)c1 (stereo not given),-11.2
7,COc1ccc(CN2CCCC(Cn3nc(C)nc3C)C2)cc1F (stereo not given),-1.86
8,Cc1ccc2oc(C(=O)N3CCc4nnc(N(C)C)cc4C3)cc2n1,-14.3
9,O=C(c1ccncc1F)N1CCN(CC2CC2)c2ncccc2C1,-37.6
10,Cc1nnc(C2Cc3ccccc3CN2Cc2ncc(C(C)(C)C)o2)o1 (stereo not given),8.47
11,CC1CCN(S(=O)(=O)c2cccn(CC(=O)NC3CCCC3)c2=O)CC1,1.09
12,CC1CCCCN1c1nc2c(c(=O)[nH]1)CCN(Cc1cccnc1)C2 (stereo not given),-8.32
13,Cc1cc(N2CCN(Cc3nccn3C)CC2)cc(C)n1,-75.9
14,CCCNCc1cn(C)nc1-c1cccnc1,-14.7
15,Cc1nc(C)n(CC2CCCCN2CCC(=O)Nc2cc(C)on2)n1 (stereo not given),5.91
16,COc1ccccc1N1CCC(CNCc2cccc(C#N)c2)C1 (stereo not given),2
17,Cc1cccc(-c2nc(C)nn2CC(=O)N(C)C2CC2)c1,6.5
18,Cc1ccc(C(=O)NC2CCN(Cc3noc(CC(C)C)n3)CC2)s1,-63.2
19,CCc1nc(CN2CCCN(C(=O)c3cn[nH]c3CC)CC2)cs1,-78.4
20,CSCC(CCO)NC(=O)Nc1cccc(Br)c1 (stereo not given),-15.3
